Assay results: PubChem BioAssay AID624117 (National Center for Advancing Translational Sciences (NCATS), 2012)
Inconclusive results are not listed. Values without a mark were called inactive. Active and inactive are the calls of the source. Calls come from the whole dose curve; as a rule, active = well fitted curve in the direction sought with a large enough effect; inconclusive = small, poorly fitted or top-dose-only effect, or another doubt; inactive = no such curve, though single readings can be large or run the other way.

Experiment: qHTS Assay for Rab9 Promoter Activators: Hit Validation Using Renilla Luciferase Read-Out; for activation (negative = inhibition): % of control where 0% means no effect
Conditions: Huh7 NPC1 promoter Renilla luciferase reporter, 24 h; series mostly up to 76.9 µM; activation (negative = inhibition): at the top concentration
Summary of the method: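 Huh7 cells stably carrying NPC promoter-luciferase, 1,500 cells/well, exposed to compound for 24 h at 37 deg C. Luminescence read 10 min after […] addition; validation of firefly-read primary hits.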
Potency is the fitted concentration of half-maximal effect.

Going from `COc1ccc(-n2c(N)c(C(=O)NCc3ccco3)sc2=S)cc1` to `COc1ccccc1OCCCC(=O)NCc1ccco1`, the “activation (negative = inhibition)” value rises from -2.97% to -1.3%.

First: S=C1NCN(CCc2ccccc2)CN1Cc1ccccc1
Second: O=C(O)CSc1nnc(-c2ccncc2)n1CCc1ccccc1
The “activation (negative = inhibition)” value of the first is higher: -2.18% for the first, -6.59% for the second.

First: Cc1cccc(NC(=O)CSc2nc3ccccc3o2)c1
Second: CC(=O)Nc1ccc(NC(=O)COc2ncnc3ccccc23)cc1
The “activation (negative = inhibition)” value of the first is lower: -11.1% for the first, 5.67% for the second.

Compared with `COc1cccc(CNC(=O)CN(c2cc(C)cc(C)c2)S(=O)(=O)c2c(C)noc2C)c1`, `COc1ccc(/C=C\c2onc(C)c2S(=O)(=O)N2CCC(C(=O)NCCC(C)C)CC2)cc1` is lower in “activation (negative = inhibition)” value: 26.9% for the first, 9.81% for the second.

Going from `COc1ccc(-c2nnc(SCC(=O)/C(C#N)=C(\C)N)o2)cc1` to `Brc1ccccc1-c1nnc(CSc2nnc3sc4ccccc4n23)o1`, the “activation (negative = inhibition)” value falls from 6.56% to -3.13%.

First: CC(=O)NC(CCCN1C(=O)c2ccccc2C1=O)c1nnn(C)n1 (centres undefined)
Second: COc1ccc(NC(=O)CCCN2C(=O)C(c3ccccc3)Oc3cccnc32)cc1OC (centres undefined)
The “activation (negative = inhibition)” value of the first is higher: 2.21% for the first, -6% for the second.

First: Cc1ccc(C(=O)Nc2ccc(N3CCN(C)CC3)nc2)cc1
Second: Cc1ccc(C(=O)Nc2nnc(S(=O)(=O)N3CCOCC3)s2)cc1
The “activation (negative = inhibition)” value of the first is lower: -2.51% for the first, 8.76% for the second.

Going from `Cc1ccc(C(=O)NC2CCN(CC(=O)Nc3c(C)cc(C)cc3C)CC2)cc1` to `COC(=O)c1ccc(NC(=O)c2ccc3nc(C)sc3c2)cc1`, the “activation (negative = inhibition)” value rises from -2.1% to 7.49%.

Compared with `COCc1cc(C)nc(N/N=C/c2ccc(-c3ccc(Cl)cc3[N+](=O)[O-])o2)c1C#N`, `COc1ccc([N+](=O)[O-])cc1COc1ccc2c(-c3ccccc3)cc(=O)oc2c1` is higher in “activation (negative = inhibition)” value: -12.3% for the first, 3.67% for the second.

Compared with `Cc1nc(-c2ccc(S(=O)(=O)Oc3ccc(Cl)cc3Cl)s2)cs1`, `CCCC(C)NC(=O)c1ccc(OCc2ccc(Cl)cc2)c(OC)c1` (centres undefined) is higher in “activation (negative = inhibition)” value: -49.3% for the first, -10.1% for the second.

Compared with `OCCC1CN(Cc2nc3ccccc3s2)CCN1C1CCCC1` (centres undefined), `COc1ccccc1C(=O)Nc1nnc(SCC(=O)NC2CCCC2)s1` is higher in “activation (negative = inhibition)” value: 0.367% for the first, 5.46% for the second.

Compared with `Cc1cccc(C)c1NC(=O)Nc1cccs1`, `CC(C)(C)C(=O)NC(=S)Nc1ccccc1F` is higher in “activation (negative = inhibition)” value: 19% for the first, 22.6% for the second.

Going from `CC1CCc2sc(C(=O)NNC(=S)NC3CC3)cc2C1` (centres undefined) to `CC(C)(C)NC(=S)NNC(=O)c1ccc2ncccc2c1`, the “activation (negative = inhibition)” value falls from -43.9% to -57.9%.

Going from `O=C(CCCn1c(=O)oc2ccccc21)N1CCN(c2ccccn2)CC1` to `O=CN1CCN(C(=O)c2ccccc2Cl)CC1`, the “activation (negative = inhibition)” value falls from -0.368% to -4.72%.

Going from `Nc1ccccc1C(=O)N/N=C1/C2CN3CCN(C2)CC1(Cc1ccccc1)C3` to `CC(Sc1ncnc2c1cnn2-c1ccccc1)C(=O)Nc1ccc(N2CCOCC2)cc1` (centres undefined), the “activation (negative = inhibition)” value rises from -14.9% to -7.01%.

First: CN(C)/C=N/c1c(C#N)cnn1-c1nc2ccccc2s1
Second: CCN(CC)S(=O)(=O)c1ccc(NCc2ccccn2)nc1
The “activation (negative = inhibition)” value of the first is lower: -3.73% for the first, -1.71% for the second.

Compared with `CCC1=[N+](CC(=O)c2ccc(C)cc2)CCn2cccc21`, `CC(=O)[C@@H]1[C@@H](C(=O)c2ccc(C)cc2)[C@]2(C(=O)Nc3ccccc32)[C@H]2C=Cc3cc(F)ccc3N12` is higher in “activation (negative = inhibition)” value: -5.44% for the first, 2.81% for the second.

Compared with `CCCCCCC(=O)Nc1ccc(C(=O)N/N=C/c2cccnc2)cc1`, `CC1CCCN(S(=O)(=O)c2ccc(C(=O)Nc3nnc(-c4ccncc4)o3)cc2)C1` (centres undefined) is lower in “activation (negative = inhibition)” value: 2.29% for the first, -97.9% for the second.

Compared with `COCCNC(=O)C1CCC(CNS(=O)(=O)c2ccc(F)cc2)CC1` (centres undefined), `COC(=O)c1ccccc1NC(=O)c1ccc(-c2ccc(Br)cc2)o1` is lower in “activation (negative = inhibition)” value: -8.21% for the first, -44.9% for the second.

With `Cc1ccc(S(=O)(=O)/N=C(/Nc2ccccn2)c2ccc(Cl)cc2)cc1` the Potency was 20.7 µM (active).
